Experimental data as given in PubChem BioAssay AID1851 (National Center for Advancing Translational Sciences (NCATS), 2009).
Hit rate of the full screen: of about 16,000 compounds, about 5,800 (36%) were called active. About 23% were inconclusive and are not listed. Calls come from the whole dose curve; as a rule, active = well fitted curve in the direction sought with a large enough effect; inconclusive = small, poorly fitted or top-dose-only effect, or effect the other way; inactive = no such curve, though single readings can be large or run the other way. The list shows a part of the results.

These compounds were tested against Cytochrome P450 2C19 (Homo sapiens) (UniProt P33261) (assay: Cytochrome panel assay with activity outcomes). Settings: recombinant CYP, pro-luciferin dealkylation, luminescence, p450-cyp2c19; series mostly up to 57.1 µM; activity, negative = inhibition: at the top concentration.
% is set by controls: 0 for no effect and ±100 for the full control effect.

Sequence of Cytochrome P450 2C19 (Homo sapiens) (P33261 whole entry, looked up): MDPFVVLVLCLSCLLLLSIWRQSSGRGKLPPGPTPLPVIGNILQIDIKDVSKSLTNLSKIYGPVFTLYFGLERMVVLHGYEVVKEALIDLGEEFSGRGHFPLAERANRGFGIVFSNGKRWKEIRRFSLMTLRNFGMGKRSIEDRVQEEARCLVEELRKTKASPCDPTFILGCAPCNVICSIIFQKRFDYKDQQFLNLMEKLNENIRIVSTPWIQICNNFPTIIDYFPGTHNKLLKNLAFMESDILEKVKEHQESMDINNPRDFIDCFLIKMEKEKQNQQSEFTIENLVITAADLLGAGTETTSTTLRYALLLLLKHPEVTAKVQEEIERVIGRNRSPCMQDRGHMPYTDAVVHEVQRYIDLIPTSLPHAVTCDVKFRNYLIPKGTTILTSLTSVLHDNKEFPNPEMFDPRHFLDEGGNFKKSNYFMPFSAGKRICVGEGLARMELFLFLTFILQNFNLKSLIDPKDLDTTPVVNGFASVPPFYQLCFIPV

| SMILES | AC50 | activity, negative = inhibition |
| --- | --- | --- |
| CC(C)(C)NC(=O)CSc1nnc(Cc2ccc3c(c2)OCO3)n1C1CCCCC1 |  | -6.41% (inactive) |
| COCCn1c(=O)cnc2cnc(Oc3ccc(OC)cc3)nc21 |  | -29.1% (inactive) |
| COc1ccccc1NC(=O)c1nc[nH]c1C(=O)Nc1ccccc1OC |  | 8.16% (inactive) |
| Cc1oc(-c2ccccc2)cc1C(=O)Nc1ccc(N(C)C)cc1 | 5.62 µM (active) |  |
| Fc1cc2nc(-c3ccncc3)[nH]c2cc1F | 7.08 µM (active) |  |
| CC(=O)Nc1ccc(OC[C@@H](O)CNC(C)C)cc1 |  | 27.7% [at 25.6 µM] (inactive) |
| COc1ccc(C(F)(F)F)cc1N/C=C\c1nnnn1-c1ccccc1 | 1.12 µM (active) |  |
| CC(=O)N1CCC[C@@]2(CCN(c3ccccc3)C2)C1 |  | 31.6% (inactive) |
| O=C1C[C@H]2C(=O)[C@@H]1[C@@H](C(=O)O)[C@H]2C(=O)O |  | -11.8% [at 11.4 µM] (inactive) |
| CN(C)c1ncnc2ccc(-c3ccccc3C#N)cc12 |  | -19.8% (inactive) |
| CC(C)COP(=O)(c1ccc(N(C)C)cc1)C(O)c1ccccc1F (centres undefined) | 5.62 µM (active) |  |
| CCCNC(=O)CSc1nc(-c2cccs2)cc(C(F)(F)F)n1 | 0.562 µM (active) |  |
| N[C@@H](CSC(=O)c1ccccc1)C(=O)O |  | 16.7% [at 11.4 µM] (inactive) |
| O=S(=O)(/N=C(\Sc1ccccc1)c1ccccc1)c1ccc(Cl)cc1 | 15.8 µM (active) |  |
| CCC(C)OC(=O)C1=C(C)NC(=O)CC1c1ccccc1OC (centres undefined) | 2 µM (active) |  |
| O=S(=O)(c1ccccc1)N1CCC2(CCCN(c3ccccn3)C2)CC1 | 0.158 µM (active) |  |
| CCc1cc2c(c(CC)n1)CCC(=O)N2Cc1ccc(-c2ccccc2-c2nn[nH]n2)cc1 | 5.01 µM (active) |  |
| Cc1ccccc1NC(=O)C(C)c1cccc(C(=O)c2ccccc2)c1 (centres undefined) | 1.26 µM (active) |  |
| c1ccc(Cc2nnc(Sc3ccccc3)c3ccccc23)cc1 | 5.01 µM (active) |  |
| C/C(CCN1CCc2nc(-c3ccccc3)c(-c3ccccc3)cc2C1)=N\O[C@@H](C)c1cn([C@@H]2COC[C@@H]2O)nn1 |  | 3.9% [at 11.4 µM] (inactive) |
| Cc1nc(NC(=O)c2ccco2)sc1-c1csc(Nc2ccc(Cl)cc2Cl)n1 | 0.355 µM (active) |  |
| Cc1cccc(N(CC(=O)NCCSCc2ccco2)S(=O)(=O)c2ccccc2)c1 | 2.51 µM (active) |  |

| SMILES | AC50 | activity, negative = inhibition |
| --- | --- | --- |
| COc1cccc(-c2ccc3ncnc(NCCc4c[nH]c5ccc(OC)cc45)c3c2)c1 | 3.16 µM (active) |  |
| CCOC(=O)C1=C(CSc2nc3ccccc3s2)NC(=O)NC1c1cc(C)ccc1C (centres undefined) | 7.94 µM (active) |  |
| Cc1ccc(CS(=O)(=O)CCC(=O)NCCCOC(C)C)cc1 |  | -10.4% (inactive) |
| COc1ccccc1N/C(=N/S(=O)(=O)c1ccc(C)cc1)c1ccc(Cl)cc1 | 4.47 µM (active) |  |
| CCC(C)c1ccc(Nc2ncccc2C#N)cc1 (centres undefined) | 4.47 µM (active) |  |
| O=C(Oc1ccccc1)N1CCC2(CCCN(c3cccc(-c4ccccc4)c3)C2)CC1 |  | -3.32% (inactive) |
| O=C(CO)N/N=C/c1ccccc1F |  | -2.42% (inactive) |
| O=C(c1cccc(F)c1)N1CCC2(CC1)CN(c1cccc(-c3ccccc3)c1)C2 |  | 1.93% (inactive) |
| CC(C)N(CCC(=O)c1ccc2ccccc2c1)Cc1ccccc1 |  | 4.32% (inactive) |
| CC(=O)N1CCC2(CC1)CN(Cc1ccccc1)C2 | inactive |  |
| Cc1ccccc1NC(=O)CSc1nnc(-c2ccccc2)n1-c1ccccc1 | 2.24 µM (active) |  |
| Oc1ccccc1CNCc1ccccc1O |  | -44.5% [at 11.4 µM] (inactive) |
| CCCc1cc(C(=O)Cc2nc3ccccc3s2)c(O)cc1O | 0.126 µM (active) |  |
| Cc1cccc2c(SCC(=O)NCC3CCCO3)nc(-c3ccc(F)cc3)nc12 (centres undefined) | 1.26 µM (active) |  |
| CCCN(CCC)CCCNC(=O)c1ccc2c(c1)N(CC)C(=O)c1ccccc1S2=O (centres undefined) |  | 33.6% (inactive) |
| COc1ccc(CNC(C)(C)C)cc1Cl |  | -4.36% (inactive) |
| COC(=O)c1cc2c(ccn2-c2ccc(F)cc2)n1CC(C)C | 3.16 µM (active) |  |
| CCn1c(=O)[nH]c2ccccc21 |  | -16.8% (inactive) |
| N=c1sc2ccccc2n1CCS (tested in a mixture with another compound) | 1.58 µM (active) |  |
| Cc1noc(NS(=O)(=O)c2ccc(N/C=C/C(=O)c3ccc4c(c3)OCO4)cc2)c1C |  | 1.16% (inactive) |
| NC(=S)SCCC(=O)O |  | -6.93% [at 11.4 µM] (inactive) |
| CN1CCc2cc(Cl)c(O)cc2[C@H](c2ccccc2)C1 |  | -13.6% (inactive) |

| SMILES | AC50 | activity, negative = inhibition |
| --- | --- | --- |
| CCCn1nnc(NC(=O)Cc2ccccc2)n1 | 10 µM (active) |  |
| COCC(=O)N1CCC[C@@]2(CCN(Cc3ccc(C#N)cc3)C2)C1 |  | 38.5% (inactive) |
| OC[C@@H]1O[C@@H](n2cnc3c(SCc4ccccc4)ncnc32)[C@@H](O)[C@H]1O |  | 1.35% [at 11.4 µM] (inactive) |
| CCO[P@]1(=O)OC[C@@H]2O[C@H](n3cnc4c(N)ncnc43)[C@H](O)[C@@H]2O1 |  | 14% [at 11.4 µM] (inactive) |
| CC#C[C@]1(O)CC[C@H]2[C@@H]3CCC4=CC(=O)CCC4=C3[C@H](c3ccc(N(C)C)cc3)C[C@@]21C | 7.94 µM (active) |  |
| CNC(=S)N1N=C(c2ccc(OC)cc2)CC1c1ccc(N(C)C)cc1 (centres undefined) | 3.16 µM (active) |  |
| COc1cc(C=O)ccc1OCCCOc1ccccc1C(=O)O |  | -6.37% (inactive) |
| CC(O)(CS(=O)(=O)Cc1ccccc1Cl)C(=O)Nc1cccc(C(F)(F)F)c1 (centres undefined) | 2.82 µM (active) |  |
| CCNc1ncc2nc(-c3ccc(OC)cc3)c(=O)n(Cc3cccc(OC)c3)c2n1 |  | -18.3% (inactive) |
| S=C(NCc1ccccn1)Nc1cccc(Cl)c1 | 3.55 µM (active) |  |
| Cc1ccccc1-n1ncc2c(SCC(=O)N3c4ccccc4CC3C)ncnc21 (centres undefined) | 7.08 µM (active) |  |
| COC(=O)c1ccc(/C=N\NC(=O)c2ccc(C)cc2Cl)cc1 | 5.01 µM (active) |  |
| CCOC(=O)Cc1c(C)nc2c(C#N)c[nH]n2c1=O |  | -24.9% (inactive) |
| CC(C)(C)NC(=O)CN(Cc1cccs1)C(=O)CCC(=O)Nc1nccs1 | 7.94 µM (active) |  |
| O=S(=O)(c1ccccc1)N1CCC[C@@]2(CCN(Cc3nccs3)C2)C1 | 7.94 µM (active) |  |
| Cc1ccc(NC(=O)CCc2ccc(S(=O)(=O)NC3CCCCC3)cc2)cc1 | 15.8 µM (active) |  |
| COCCNC(=O)c1cc2c3ccccc3n(C)c2s1 | 11.2 µM (active) |  |
| CCOc1ccc(Cc2nc(C)c(CC(=O)N3CCOCC3)c(=O)[nH]2)cc1 | inactive |  |
| CCNc1ncc2nc(-c3ccc(Cl)cc3)c(=O)n(C)c2n1 |  | -25.3% (inactive) |
| N#Cc1cccc(-c2nc3cnc(N4CCOCC4)nc3n(C[C@H]3CCCO3)c2=O)c1 |  | 11.7% (inactive) |
